From PubChem BioAssay (EPA / NIEHS)
Results filed as inconclusive are left out. The source made the active and inactive calls. How the source made its calls, unless noted: active means hit-call score of the fitted dose curve at least 0.9, where 1 is the maximum; inactive means score below 0.9.

Key:
[1] = BSK_3C_VCAM1: BioMAP Diversity Plus: 3C Assay for Vascular cell adhesion molecule 1 (VCAM1) Biomarker Activity (AID 2282999); conditions: BioMAP 3C HUVEC, VCAM1 ELISA, cytokine-stimulated; actives raise or lower the signal
Procedure, shortened: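 Activity fitted in both directions relative to DMSO, with ELISA measurement of the surface marker on primary HUVEC (3C) at 24 h post-treatment; parallel SRB staining (0.1% SRB, TCA-fixed, 560 nm) flagged overt cytotoxicity.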

[2] = BSK_4H_Eotaxin3: BioMAP Diversity Plus: 4H Assay for Eotaxin 3 Biomarker Activity (AID 2283000); conditions: primary human endothelial cells (HUVEC); actives raise or lower the signal
Procedure, shortened: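 ELISA quantitation of CCL26 (Eotaxin-3) protein from chemically dosed human vascular endothelial cells at 24 h; increases and decreases both scored relative to DMSO-treated baseline.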

[3] = target: human Peroxisome Proliferator-activated Receptor alpha (PPARa), PPARA (gene 5465) (UniProt Q07869); experiment: ATG_PPARa_TRANS: Attagene TRANS-FACTORIAL HepG2 Assay for human Peroxisome Proliferator-activated Receptor alpha (PPARa) (AID 2283001; active means hit-call score of the fitted dose curve at least 0.9, where 1 is the maximum)
Procedure, shortened: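 Reporter transcripts quantified by RT-PCR plus capillary electrophoresis after 24 h treatment, fitted upward relative to DMSO. Cells: human HepG2 transiently carrying multiple GAL4-UAS reporter units driven by NR-Gal4 chimeras.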

[4] = target: human Peroxisome Proliferator-activated Receptor delta (PPARd), PPARD (gene 5467) (UniProt Q03181); experiment: ATG_PPARd_TRANS: Attagene TRANS-FACTORIAL HepG2 Assay for human Peroxisome Proliferator-activated Receptor delta (PPARd) (AID 2283002; active means hit-call score of the fitted dose curve at least 0.9, where 1 is the maximum)
Procedure, shortened: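 Cell-based TRANS reporter: HepG2, transient MRTU transfection, 24 h exposure. Readout = reporter mRNA (RT-PCR/CE, 6-FAM). Gain-of-signal fit vs DMSO control.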

[5] = read-out: Intercellular Adhesion Molecule 1 (ICAM1), ICAM1 (gene 3383); experiment: BSK_3C_ICAM1: BioMAP Diversity Plus: 3C Assay for Intercellular Adhesion Molecule 1 (ICAM1) Biomarker Activity (AID 2283003); conditions: primary human endothelial cells (HUVEC); actives raise or lower the signal
Procedure, shortened: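 Chemicals are dosed onto primary human umbilical vein endothelium (3C system). After 24 h, ICAM-1 is measured by ELISA, and responses are fitted bidirectionally relative to DMSO.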

[6] = BSK_3C_Proliferation: Cell Proliferation Assessment in the BioMAP Diversity Plus: 3C Assay (AID 2283006); conditions: primary human endothelial cells (HUVEC);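 on AC50: potency may reflect either rise or fall in cell number versus DMSO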
Procedure, shortened: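 Cells (human umbilical vein endothelial, sub-confluent) receive test chemical; after 48 h they are fixed in 10% trichloroacetic acid, stained with 0.1% SRB and read at 560 nm. Activity is referenced to DMSO, fitting increases and decreases.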

[7] = target: Peroxisome proliferator-activated receptor gamma (Homo sapiens) (UniProt P37231); experiment: ATG_PPARg_TRANS: Attagene TRANS-FACTORIAL HepG2 Assay for human Peroxisome Proliferator-activated Receptor-gamma (PPARg) (AID 2283007; active means hit-call score of the fitted dose curve at least 0.9, where 1 is the maximum)
Procedure, shortened: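 Endpoint reflects upward reporter mRNA change versus DMSO controls. Setup: transiently transfected HepG2, GAL4-UAS reporters driven by chimeric NR-Gal4, 24 h incubation, RT-PCR with capillary electrophoresis read-out.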

[8] = target: Nuclear receptor subfamily 1 group I member 2 (Homo sapiens) (UniProt O75469); experiment: ATG_PXR_TRANS: Attagene TRANS-FACTORIAL HepG2 Assay for human Pregnane X Receptor (PXR) (AID 2283008; active means hit-call score of the fitted dose curve at least 0.9, where 1 is the maximum)
Procedure, shortened: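 Transactivation by exogenous PXR–GAL4 fusion measured as reporter transcript induction after 24 h compound treatment of transfected human HepG2 cells. Read-out via RT-PCR and capillary electrophoresis of labelled fragments, fitted upward relative to DMSO.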

[9] = target: human Retinoic Acid Receptor beta (RARb), RARB (gene 5915) (UniProt P10826); experiment: ATG_RARb_TRANS: Attagene TRANS-FACTORIAL HepG2 Assay for human Retinoic Acid Receptor beta (AID 2283004; active means hit-call score of the fitted dose curve at least 0.9, where 1 is the maximum)
Procedure, shortened: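 Fluorescent capillary-electrophoresis detection of GAL4-UAS reporter mRNA defines the endpoint, with induction over DMSO-treated wells scored as activity. Transiently transfected human hepatoma HepG2 cells expressing exogenous NR–Gal4 proteins are exposed to test chemicals for 24 h.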

[10] = target: Retinoic acid receptor alpha (Homo sapiens) (UniProt P10276); experiment: ATG_RARa_TRANS: Attagene TRANS-FACTORIAL HepG2 Assay for human Retinoic Acid Receptor alpha (RARa) (AID 2283005; active means hit-call score of the fitted dose curve at least 0.9, where 1 is the maximum;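 on AC50: potency for increased reporter signal meaning RARa activation over DMSO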)
Procedure, shortened: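 Reporter transcripts, measured by RT-PCR with fluorescent labeling and capillary electrophoresis after 24 h dosing, reflect activity of an exogenous human RARa–GAL4 fusion in transiently transfected HepG2. Fitted for increase relative to DMSO.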

Measured: AC50

human Peroxisome Proliferator-activated Receptor delta (PPARd), PPARD (gene 5467), sequence (Q03181 whole entry, looked up): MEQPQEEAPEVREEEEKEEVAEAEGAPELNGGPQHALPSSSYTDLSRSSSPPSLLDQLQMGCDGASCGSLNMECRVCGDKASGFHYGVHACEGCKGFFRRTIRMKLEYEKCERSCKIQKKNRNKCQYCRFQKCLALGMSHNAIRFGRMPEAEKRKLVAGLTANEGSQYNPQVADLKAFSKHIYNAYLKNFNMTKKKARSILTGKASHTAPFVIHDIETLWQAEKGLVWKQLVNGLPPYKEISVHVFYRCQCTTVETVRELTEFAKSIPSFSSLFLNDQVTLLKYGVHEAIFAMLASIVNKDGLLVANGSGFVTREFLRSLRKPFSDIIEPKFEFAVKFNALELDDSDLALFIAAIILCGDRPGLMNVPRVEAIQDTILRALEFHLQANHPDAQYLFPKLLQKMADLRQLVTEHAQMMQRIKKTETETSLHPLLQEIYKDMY
Peroxisome proliferator-activated receptor gamma (Homo sapiens), sequence (P37231 whole entry, looked up, the tested form may be a part): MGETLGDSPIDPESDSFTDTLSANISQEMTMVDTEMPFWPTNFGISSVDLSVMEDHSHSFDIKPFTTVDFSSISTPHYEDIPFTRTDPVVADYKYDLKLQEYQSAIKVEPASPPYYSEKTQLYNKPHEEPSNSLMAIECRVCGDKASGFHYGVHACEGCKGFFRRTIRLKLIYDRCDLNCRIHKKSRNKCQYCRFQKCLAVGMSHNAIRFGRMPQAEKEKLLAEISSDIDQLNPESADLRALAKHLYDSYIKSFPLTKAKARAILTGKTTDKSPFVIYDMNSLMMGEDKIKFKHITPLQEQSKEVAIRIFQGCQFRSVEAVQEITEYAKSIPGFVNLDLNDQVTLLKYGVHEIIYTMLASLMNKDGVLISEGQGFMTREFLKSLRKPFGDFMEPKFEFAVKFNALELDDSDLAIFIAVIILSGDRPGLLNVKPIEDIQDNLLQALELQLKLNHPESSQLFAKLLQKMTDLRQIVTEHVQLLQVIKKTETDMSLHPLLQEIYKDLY
Nuclear receptor subfamily 1 group I member 2 (Homo sapiens), sequence (O75469 whole entry, looked up, the tested form may be a part): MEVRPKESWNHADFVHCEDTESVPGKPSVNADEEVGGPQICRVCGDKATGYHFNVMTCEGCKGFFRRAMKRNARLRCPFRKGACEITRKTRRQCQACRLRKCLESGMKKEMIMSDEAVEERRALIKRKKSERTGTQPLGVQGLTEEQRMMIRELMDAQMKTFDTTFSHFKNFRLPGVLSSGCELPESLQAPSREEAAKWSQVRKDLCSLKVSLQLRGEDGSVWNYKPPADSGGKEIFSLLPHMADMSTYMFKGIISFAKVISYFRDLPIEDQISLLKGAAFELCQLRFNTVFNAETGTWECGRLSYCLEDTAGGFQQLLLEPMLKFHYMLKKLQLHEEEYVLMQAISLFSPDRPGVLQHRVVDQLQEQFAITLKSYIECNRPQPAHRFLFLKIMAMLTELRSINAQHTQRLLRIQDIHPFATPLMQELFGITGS
human Retinoic Acid Receptor beta (RARb), RARB (gene 5915), sequence (P10826 whole entry, looked up, the tested form may be a part): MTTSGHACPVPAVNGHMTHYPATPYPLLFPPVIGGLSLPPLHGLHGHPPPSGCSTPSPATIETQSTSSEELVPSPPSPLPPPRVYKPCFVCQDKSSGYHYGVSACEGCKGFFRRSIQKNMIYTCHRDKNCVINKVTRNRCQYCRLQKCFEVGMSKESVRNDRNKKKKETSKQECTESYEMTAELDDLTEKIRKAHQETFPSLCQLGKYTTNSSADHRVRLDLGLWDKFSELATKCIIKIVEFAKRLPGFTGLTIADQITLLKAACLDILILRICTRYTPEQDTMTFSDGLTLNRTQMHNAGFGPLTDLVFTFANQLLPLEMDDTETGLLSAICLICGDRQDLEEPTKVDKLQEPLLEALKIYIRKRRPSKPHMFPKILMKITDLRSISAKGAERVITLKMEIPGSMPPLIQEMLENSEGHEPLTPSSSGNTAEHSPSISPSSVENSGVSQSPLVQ
Retinoic acid receptor alpha (Homo sapiens), sequence (P10276 whole entry, looked up, the tested form may be a part): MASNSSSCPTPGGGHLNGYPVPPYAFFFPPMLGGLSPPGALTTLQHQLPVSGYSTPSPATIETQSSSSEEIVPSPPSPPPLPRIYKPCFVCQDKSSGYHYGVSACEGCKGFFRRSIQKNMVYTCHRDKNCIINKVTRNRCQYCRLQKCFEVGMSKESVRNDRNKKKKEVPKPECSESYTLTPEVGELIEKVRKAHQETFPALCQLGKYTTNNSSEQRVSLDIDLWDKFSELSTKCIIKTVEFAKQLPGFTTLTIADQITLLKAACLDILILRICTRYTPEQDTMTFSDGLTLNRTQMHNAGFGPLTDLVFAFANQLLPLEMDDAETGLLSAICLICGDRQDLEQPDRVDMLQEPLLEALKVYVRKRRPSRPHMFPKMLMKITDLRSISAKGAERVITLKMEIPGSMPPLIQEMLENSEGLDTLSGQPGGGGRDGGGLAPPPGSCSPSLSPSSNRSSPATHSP
human Peroxisome Proliferator-activated Receptor alpha (PPARa), PPARA (gene 5465), sequence (Q07869 whole entry, looked up, the tested form may be a part): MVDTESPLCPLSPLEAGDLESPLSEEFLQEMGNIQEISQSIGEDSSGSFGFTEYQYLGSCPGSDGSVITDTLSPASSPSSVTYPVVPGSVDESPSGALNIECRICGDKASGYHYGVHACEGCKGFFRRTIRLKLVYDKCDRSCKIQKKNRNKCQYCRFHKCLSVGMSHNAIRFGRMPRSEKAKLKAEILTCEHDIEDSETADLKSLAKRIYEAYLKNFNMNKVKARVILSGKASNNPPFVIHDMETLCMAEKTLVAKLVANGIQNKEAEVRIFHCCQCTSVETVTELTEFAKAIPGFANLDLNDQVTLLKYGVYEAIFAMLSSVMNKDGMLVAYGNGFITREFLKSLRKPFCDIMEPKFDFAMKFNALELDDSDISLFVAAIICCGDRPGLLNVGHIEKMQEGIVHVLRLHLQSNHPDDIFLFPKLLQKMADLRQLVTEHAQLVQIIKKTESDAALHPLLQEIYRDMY

COP(=S)(OC)Oc1ccc([N+](=O)[O-])c(C)c1
active: [6] 25.6 µM | [7] 32.6 µM
not listed: [9] | [10]
inactive: all other assays above

CCN(CC)c1nc(C)cc(OP(=S)(OC)OC)n1
active: [6] 28.7 µM | [7] 46.1 µM | [8] 13.8 µM
inactive: all other assays above

Cc1cc(C)nc(Nc2ccccc2)n1
not listed: [8]
inactive: all other assays above

CC(C)=CC1C(C(=O)OCc2coc(Cc3ccccc3)c2)C1(C)C (configuration not stated)
active: [2] 8.05 µM | [6] 10.3 µM | [7] 13.1 µM
not listed: [8]
inactive: all other assays above

CCCCC(C#N)(Cn1cncn1)c1ccc(Cl)cc1 (configuration not stated)
active: [10] 19.7 µM
not listed: [4]
inactive: all other assays above

CC(C)Oc1cccc(NC(=O)c2ccccc2C(F)(F)F)c1
active: [7] 30.9 µM | [8] 23.4 µM
inactive: all other assays above

Cn1c(-c2ccccc2)cc(-c2ccccc2)[n+]1C
inactive: [1] | [2] | [3] | [4] | [5] | [6]

N#CN=C1SCCN1Cc1ccc(Cl)nc1
not listed: [8] | [9]
inactive: all other assays above

Cc1ccc(N=CN(C)C=Nc2ccc(C)cc2C)c(C)c1
inactive: [3] | [9]
active: [1] 16.4 µM | [2] 38.6 µM | [5] 30.3 µM | [6] 15.3 µM

O=C1C2CC=CCC2C(=O)N1SC(Cl)(Cl)Cl (configuration not stated)
active: [1] 26.6 µM | [6] 32.4 µM
not listed: [9]
inactive: all other assays above

CS(=O)(=O)c1ccc(C(=O)C2C(=O)CCCC2=O)c([N+](=O)[O-])c1
not listed: [8] | [9] | [10]
inactive: all other assays above

CS(=O)(=O)c1cc(C(F)(F)F)ccc1C(=O)c1cnoc1C1CC1
active: [7] 14.2 µM
not listed: [4] | [8]
inactive: all other assays above

CN/C(=N\[N+](=O)[O-])NCc1cnc(Cl)s1
inactive: [1] | [2] | [3] | [5] | [10] | [6]

COCc1cnc(C2=NC(C)(C(C)C)C(=O)N2)c(C(=O)O)c1 (configuration not stated)
not listed: [4]
inactive: all other assays above

COC(=O)c1c(C(F)F)nc(C(F)(F)F)c(C2=NCCS2)c1CC(C)C
active: [2] 6.71 µM | [6] 36.9 µM | [7] 45.5 µM
not listed: [8] | [10]
inactive: all other assays above

CCOc1cc(C(C)(C)C)ccc1C1COC(c2c(F)cccc2F)=N1 (configuration not stated)
active: [1] 28 µM | [2] 29 µM | [10] 3.63 µM | [6] 14.4 µM
not listed: [4]
inactive: all other assays above

COP(=S)(OC)SCn1nnc2ccccc2c1=O
not listed: [8] | [10]
inactive: all other assays above

CCCN(CC)CC1COC2(CCC(C(C)(C)C)CC2)O1 (configuration not stated)
not listed: [7] | [9] | [10]
inactive: all other assays above

CCOc1nc(F)cc2nc(S(=O)(=O)Nc3c(Cl)cccc3Cl)nn12
active: [7] 24.6 µM
not listed: [8] | [9] | [10]
inactive: all other assays above

CN=C=S
active: [7] 50 µM
not listed: [8] | [9]
inactive: all other assays above

Nc1cnn(-c2ccccc2)c(=O)c1Cl
active: [7] 22.4 µM
not listed: [8] | [9] | [10]
inactive: all other assays above

CCOc1nc(C(Cl)(Cl)Cl)ns1
not listed: [4] | [8]
inactive: all other assays above

Cc1nc(N(C)C)nc(OC(=O)N(C)C)c1C
not listed: [9] | [10]
inactive: all other assays above

COc1cc(Cl)c(OC)cc1Cl
not listed: [4] | [8]
inactive: all other assays above

Cc1cnc(C2=NC(C)(C(C)C)C(=O)N2)c(C(=O)O)c1 (configuration not stated)
active: [8] 50 µM
not listed: [4] | [9]
inactive: all other assays above

CC1(C)CON(Cc2ccccc2Cl)C1=O
not listed: [8]
inactive: all other assays above

N#Cc1c(Cl)cccc1Cl
active: [8] 72.3 µM
not listed: [9] | [10]
inactive: all other assays above

O=C(O)c1c(Cl)ccc2cc(Cl)cnc12
inactive: [1] | [2] | [3] | [5] | [6] | [7]

O=c1n(Cl)c(=O)n(Cl)c(=O)n1Cl
not listed: [8]
inactive: all other assays above

O=P(O)(O)CCCl
inactive: all assays above

COCC(=O)N(c1c(C)cccc1C)C(C)C(=O)OC (configuration not stated)
not listed: [4] | [8] | [9]
inactive: all other assays above

CC(C)N1C(=O)c2ccccc2NS1(=O)=O
not listed: [9] | [10]
inactive: all other assays above

CCC(C)n1c(=O)[nH]c(C)c(Br)c1=O (configuration not stated)
inactive: [1] | [2] | [3] | [5] | [6]
